In ChEMBL document CHEMBL4513216, “Probing the Open Global Health Chemical Diversity Library for Multistage-Active Starting Points for Next-Generation Antimalarials” (ACS Infect Dis, 2020) one finds INHIBITION data, which are given here for 68 molecules.

Out of some 65,000 compounds screened, about 2,100 (3.2%) showed an effect of 50% or more. The median lay at about -52%. The sample holds strong results, similar compounds and a random draw of the others, so the mix is not that of the screen.

The test system of this test is Plasmodium falciparum. Kind of test: Screen against P. falciparum Asexual Blood Stage (ABS), at 5uM. In kind it is functional, Dd2. To be noted: tested at 5 uM.
Regarding `Cc1cccc(CNC2CCN(CCc3ccncc3)CC2)c1C`, the INHIBITION is given as 76.3%.

Regarding `COCCn1c(C(=O)NCc2n[nH]c(C)n2)cc2ccccc21`, the INHIBITION is given as -74.2%.

In the case of `COCCN1CC=C(c2cccc(OC)c2)CC1`, the INHIBITION amounted to 13.9%.

Regarding `Cc1cnn(CC(C)NCc2cc(C#N)ccc2F)c1` (stereo not drawn), the INHIBITION came out at -49.9%.

In the case of `COCC(=O)NC[C@H]1C[C@@H]2CCN1C[C@@H]2CN1CCc2ccccc21`, the INHIBITION came out at 27.2%.

`O=C(c1cccc(-n2cnnn2)c1)N1CCC2(CC1)OCCO2`: the INHIBITION is -24.5%.

Regarding `Fc1cccnc1N1CCC2(CNCCC2(F)F)C1` (stereo not drawn), the INHIBITION is reported as 47.8%.

For `CCOc1ccc(CNCC(O)c2ccccc2)cc1Cl` (stereo not drawn), the INHIBITION is listed as 89.4%.

As to `c1nc(N2CCOCC2)nc2c1COCC21CCN(CC2CC2)C1` (stereo not drawn), the INHIBITION is on record as -12.1%.

On to `CNCC[C@H]1CC(C)(C)Oc2ccc(OC)cc21`, for which the INHIBITION came out at 73.8%.

With `O=S1(=O)N(c2ccccc2)C[C@@H](O)[C@]12CCNC2`, the INHIBITION is on record as -3.43%.

Turning to `Cc1nc(CN2CCOCC3(CCN(c4ccccn4)C3)C2)cs1` (stereo not drawn), the INHIBITION turned out to be 0.814%.

For the molecule `Cc1cc(F)ccc1CN1CCC(O)(CN2CCCCC2)C1` (stereo not drawn), the INHIBITION worked out at 78.8%.

Turning to `Cc1cc(CC(=O)N2CCN(C)[C@@H]3CS(=O)(=O)C[C@@H]32)ccc1F`, the INHIBITION is -54.5%.

As for `c1[nH]c(CC2CCCC2)nc1CN1CCCC2(CCOC2)C1` (stereo not drawn), the INHIBITION is reported as 82.2%.

Turning to `Cc1c(Cl)c(C(=O)N2CC(c3cccnc3)C2)nn1C`, the INHIBITION is listed as -53.6%.

On to `O=C(C1CCCC1)N1CCO[C@@H]2CNC[C@@H]21`, for which the INHIBITION is 8.33%.

For `O=C(Nc1cccnc1)[C@H]1CN(Cc2ccco2)C[C@H]2OCC[C@@H]12`, the INHIBITION is -115%.

Consider `CC(C)CNC(=O)N1C[C@H]2CCN[C@H]2C1`, for which the INHIBITION amounted to 14%.

Regarding `Cc1cccnc1CN1CCC2(CC(Nc3ccncn3)C2)C1` (stereo not drawn), the INHIBITION is on record as -21.6%.

As to `NCC1[C@H]2CN(Cc3ccccc3F)C[C@@H]12` (stereo partly drawn), the INHIBITION turned out to be 68.2%.

In the case of `Cc1nc(=O)c(CC(=O)N2C[C@H]3CC[C@@H](C2)N(CC2CCC2)C3)c(C)[nH]1`, the INHIBITION is listed as -89.5%.

Take `COc1cccc(CNCc2ccc(F)cc2Cl)c1O`: the INHIBITION was 79.5%.

In the case of `Cc1nc(-c2ccccc2F)sc1C(=O)N1CCC(=O)CC1`, the INHIBITION is -67.5%.

Consider `CNCCc1nc2cc(Cl)ccc2[nH]1`, for which the INHIBITION was -71%.

As for `CCC(O)CN1CCN(C(=O)Cc2c(C)nc(C)[nH]c2=O)CC1` (stereo not drawn), the INHIBITION was -143%.

As to `Cc1cnccc1N1CCN(C[C@]2(O)CCCN3CCCC[C@@H]32)CC1`, the INHIBITION was determined as 75%.

Take `CCc1ccccc1OCCNCCc1c[nH]cn1`: the INHIBITION is listed as 71.2%.

As for `CCCN1CCC(NC(=O)c2ccc(F)cc2I)CC1`, the INHIBITION is 71.1%.

For the molecule `CCNc1ccnc(N2Cc3cnc(CC(C)C)nc3C2)n1`, the INHIBITION is recorded as 74.6%.

Consider `O=C(C1CCC1)N1CC[C@]2(O)CCN(Cc3ncccn3)C[C@@H]2C1`, for which the INHIBITION is listed as -55.6%.

Turning to `c1ccc(CN2CCOC3CNCC[C@H]32)cc1` (stereo partly drawn), the INHIBITION is recorded as 23.5%.

In the case of `O=C(c1ccoc1)N1CCO[C@@H]2CNC[C@@H]21`, the INHIBITION was found to be -14.6%.

In the case of `c1cnnc(N2CCCC2CNc2ncnc3ccccc23)c1` (stereo not drawn), the INHIBITION stood at 81.1%.

`c1ccc(CN2C[C@@H]3OCCN(c4ncccn4)[C@@H]3C2)nc1`: the INHIBITION is reported as -56.2%.

With `CN(C)CCN(C)C(=O)Cn1cccc2cc(-c3ccc(F)cc3)nc1-2`, the INHIBITION is recorded as 86.8%.

With `CO[C@H]1CN(C(C)C)C[C@@H]1NC(=O)c1cc(-c2ccccc2O)n[nH]1`, the INHIBITION was 90%.

As for `Cc1cc(CN2CCO[C@H]3[C@H](OCc4csc(C)n4)CC[C@@H]32)no1`, the INHIBITION is given as -73.3%.

With `Cc1nc(=O)c(CC(=O)N2C[C@H]3CC[C@@H](C2)N(CC2CCC2)C3)c[nH]1`, the INHIBITION was found to be -30%.

`COc1ccc(CNC(=O)C2=NN(c3ccc(C)cc3)C(=O)CN2)cc1`: the INHIBITION is 75%.

Consider `C[C@@H]1CN(C2CCOC2)C[C@]12CCN(c1cccnc1)C2=O` (stereo partly drawn), for which the INHIBITION is reported as -78.9%.

On to `CN(CCc1ccc(F)cc1)Cc1nc2c(cnn2C)c(=O)[nH]1`, for which the INHIBITION was -97.7%.

`c1ccc(CCN2CCCC2c2cccc(Nc3nccs3)n2)cc1` (stereo not drawn): the INHIBITION is 77%.

With `CCc1noc(CC)c1CC(=O)N1CCN(C(C#N)C(C)C)CC1` (stereo not drawn), the INHIBITION is on record as -154%.

Consider `COc1ccc(CC(=O)N2CCN(Cc3ccco3)C[C@@H]2C)cc1OC`, for which the INHIBITION is given as -135%.

Regarding `O=S1(=O)CCC(n2cc(C3=CCN(CCN4CCCCC4)CC3)cn2)C1` (stereo not drawn), the INHIBITION stood at 12.6%.

`Cc1cccc(OCC(=O)N2CCN(C3CCOC3=O)CC2)c1C` (stereo not drawn): the INHIBITION was found to be -13.7%.

In the case of `COc1ncc(CN2CCC3(CCCN(CC4CCC4)C3)C2)cn1` (stereo not drawn), the INHIBITION is reported as -57.4%.

In the case of `CC(C(=O)N1CCCC1)N1CCCN(C(=O)Oc2ccccc2)CC1` (stereo not drawn), the INHIBITION was -54.8%.

Regarding `COc1cc(CNC(C)Cn2ccnc2)cc2c1OCCO2` (stereo not drawn), the INHIBITION stood at -34%.

Take `O=C(CCc1cscn1)N1CCC(C(=O)O)(c2ccccc2)CC1`: the INHIBITION is on record as -11.5%.

For `Cc1noc(C)c1CN1C[C@@H]2C[C@H](C(=O)NCC3CC3)N(C)[C@@H]2C1`, the INHIBITION came to -8.05%.

On to `Cc1nc(O)cc(CN2CC=C(c3cnn(-c4ccccc4)c3)CC2)n1`, for which the INHIBITION is -90.2%.

Take `N#CC1(c2ccccc2)CCN(C(=O)CN2C(=O)CCNC2=O)CC1`: the INHIBITION is given as -90.6%.

For `CCc1cc(CN(Cc2cccnc2)C2CN3CCC2CC3)on1` (stereo not drawn), the INHIBITION is given as 3.06%.

With `Cc1cc(CN2CCN3C[C@H](c4ccccc4)[C@@H](CO)[C@H]3C2)on1`, the INHIBITION was -81.4%.

For `c1cc(COC[C@]23COC[C@H]2CN(Cc2ccncc2)C3)ccn1`, the INHIBITION is given as -118%.

Turning to `CCCn1cc(C(=O)NC(C(=O)O)c2ccccc2C(F)(F)F)c(C)n1` (stereo not drawn), the INHIBITION was -51.5%.

Turning to `COc1cccc(-c2nc(CNCCCn3cccn3)cs2)c1`, the INHIBITION is 76.3%.

Regarding `CN(C)CCN1CCN(Cc2cccs2)Cc2cccnc21`, the INHIBITION worked out at 77.1%.

On to `CN(CCO)C[C@@H]1CN(Cc2ccccc2-c2ccccc2)C[C@@H]1CO`, for which the INHIBITION is 87.6%.

`NC(=O)CCC1CCCN(c2ccnc3cc(F)ccc23)C1` (stereo not drawn): the INHIBITION turned out to be 83.4%.

Take `O=C([C@H]1C[C@H]2OCC[C@H]2N(Cc2cccnc2)C1)N1CCCCO1`: the INHIBITION was -141%.

In the case of `O=C(NCC1CC1)C1CCC2(CCNCC2)C1` (stereo not drawn), the INHIBITION stood at -31.3%.

`Cn1cc(CN2CC[C@]3(C[C@H](OCc4ccccn4)CO3)C2)cn1`: the INHIBITION came to -37.1%.

Turning to `Cc1ccc2c(n1)N(CC(C)C)CCN(S(C)(=O)=O)C2`, the INHIBITION is recorded as -82.4%.

For the molecule `c1cncc(NCCNC2CCCNC2)c1` (stereo not drawn), the INHIBITION came to -1.26%.

As for `c1ccc(N2CC[C@@H]3CN(Cc4ccncc4)CCO[C@@H]3C2)cc1`, the INHIBITION was -57.3%.
